# Assay results taken from PubChem BioAssay (Tox21).
# Results filed as inconclusive are left out. Entries that show only a call come without a potency. Values without a mark were called inactive. Active and inactive are the calls of the source. Calls come from the whole dose curve; as a rule, active = well fitted curve in the direction sought with a large enough effect in the repeat runs; inconclusive = weak or mixed curves; inactive = no such curve, though single readings can be large; an effect the other way counts as inactive or inconclusive.
# Tested on: not listed separately
# Test: qHTS assay to identify small molecule antagonists of the estrogen related receptor (ERR) signaling pathway from Tox21 library - cell viability counter screen (AID 1224834); note: nearly all actives have a fitted effect of over 30% in size
# Settings: ERR reporter cells viability, CellTiter-Fluor, 17.5 h; series mostly up to 92.4 µM
# Procedure, shortened: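 ERR reporter cells were plated 6 h before compound addition, then exposed to test compounds in DMSO for 17.5 h at 37 C. Viability was read as CellTiter-Fluor fluorescence after a 30-minute incubation at 37 C.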
SMILES,Potency,"viability change, negative = cytotoxic"
CC(C)COP(=O)(OCC(C)C)OCC(C)C,inactive,–
CCOC(=O)CP(=O)(OCC)OCC,inactive,–
CCOC(=O)NC(=S)Nc1ccccc1NC(=S)NC(=O)OCC,inactive,–
c1cc2c(c(N3CCNCC3)c1)OCCO2,inactive,–
C[N+](C)=CCl,inactive,–
COC(=O)c1c(C(F)F)nc(C(F)(F)F)c(C2=NCCS2)c1CC(C)C,inactive,–
OCCBr,inactive,–
C[N+](=O)[O-],inactive,–
[O]=[Cd],inactive,–
CC1=NNC(=O)N(/N=C/c2cccnc2)C1,inactive,–
Cc1ncsc1CCCl,inactive,–
CC(C)CC#N,inactive,–
N#Cc1ccncc1,inactive,–
CC(C1CC1)C(O)(Cn1cncn1)c1ccc(Cl)cc1 (stereo unspecified),inactive,–
OC(Cn1cncn1)(c1ccc(F)cc1)c1ccccc1F (stereo unspecified),inactive,–
C#C[C@]1(O)C=C[C@H]2[C@@H]3CCC4=CC(=O)CC[C@@H]4[C@H]3CC[C@@]21CC,inactive,–
CC(C(=O)c1ccccc1)N(C)C (stereo unspecified),inactive,–
O=[N+]([O-])c1ccc(CBr)cc1,inactive,–
COC(C)(C)C,inactive,–

SMILES,Potency,"viability change, negative = cytotoxic"
NC(=O)c1cc([N+](=O)[O-])cc([N+](=O)[O-])c1,inactive,–
OC(c1ccccc1)(c1ccccc1)C1CCNCC1,inactive,–
CCNc1nc(NC(C)C)nc(OC)n1,inactive,–
O=C(Oc1ccc(Br)cc1)N1CCN2CCC1CC2,inactive,–
C=C(C)[C@@H]1CC=C(C=O)CC1,inactive,–
Clc1ccccc1N1CCNCC1,inactive,–
CCCCP(CCCC)CCCC,inactive,–
CCSC(=O)N(CC)C1CCCCC1,inactive,–
CC1CCC(=O)O1 (stereo unspecified),inactive,–
CC(C)CC(N(C)C)C1(c2ccc(Cl)cc2)CCC1 (stereo unspecified),inactive,–
O=C1c2ccccc2C(=O)c2ccccc21,–,0.548% [at 19 µM]
O=C1OC(c2ccc(O)c(S(=O)(=O)O)c2)(c2ccc(O)c(S(=O)(=O)O)c2)c2c(Br)c(Br)c(Br)c(Br)c21,inactive,–
O=[N+]([O-])c1ccc2c3c(cccc13)CC2,inactive,–
C[C@]1(O)CC[C@H]2[C@@H]3CCC4=CC(=O)CC[C@]4(C)[C@@]3(F)[C@@H](O)C[C@@]21C,inactive,–
O=C(O)C(Br)CBr (stereo unspecified),inactive,–
Cc1ncc(CNC(=O)N(CCCl)N=O)c(N)n1,inactive,–
CNC(=O)O/N=C(\C)SC,inactive,–
O=C1CN=C(c2ccccc2)c2cc([N+](=O)[O-])ccc2N1,inactive,–

# Biological target: Luciferin 4-monooxygenase (Photinus pyralis) (UniProt P08659)
# Test: qHTS assay to identify small molecule inhibitors of firefly luciferase (AID 1224835); note: nearly all actives have a fitted effect of over 25% in size
# Settings: purified P. pyralis luciferase, luminescence inhibition; series mostly up to 115 µM
# Procedure, shortened: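 Inhibition of purified Photinus luciferase is measured by luminescence. Substrate levels (D-luciferin, ATP) sit at their KM values. Each compound is tested in a concentration series.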
# Sequence of Luciferin 4-monooxygenase (Photinus pyralis) (P08659 whole entry, looked up): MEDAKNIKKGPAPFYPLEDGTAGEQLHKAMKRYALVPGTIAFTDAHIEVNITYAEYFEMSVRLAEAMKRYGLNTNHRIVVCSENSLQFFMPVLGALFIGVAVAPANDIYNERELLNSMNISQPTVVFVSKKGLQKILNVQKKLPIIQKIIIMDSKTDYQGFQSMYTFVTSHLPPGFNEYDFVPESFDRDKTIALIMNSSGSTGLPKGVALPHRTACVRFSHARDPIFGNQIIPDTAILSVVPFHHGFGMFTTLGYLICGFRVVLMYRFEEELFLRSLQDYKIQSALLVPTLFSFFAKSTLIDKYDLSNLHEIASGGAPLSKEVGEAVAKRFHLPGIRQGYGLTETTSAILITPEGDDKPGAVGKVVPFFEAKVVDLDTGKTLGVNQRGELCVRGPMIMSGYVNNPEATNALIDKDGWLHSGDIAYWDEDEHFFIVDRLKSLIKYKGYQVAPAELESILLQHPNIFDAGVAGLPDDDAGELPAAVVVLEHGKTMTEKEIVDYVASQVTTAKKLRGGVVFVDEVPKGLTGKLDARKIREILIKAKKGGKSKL
SMILES,Potency,"activity change, negative = inhibition"
CC(C)COP(=O)(OCC(C)C)OCC(C)C,inactive,–
CCOC(=O)CP(=O)(OCC)OCC,inactive,–
CCOC(=O)NC(=S)Nc1ccccc1NC(=S)NC(=O)OCC,inactive,–
c1cc2c(c(N3CCNCC3)c1)OCCO2,inactive,–
C[N+](C)=CCl,inactive,–
COC(=O)c1c(C(F)F)nc(C(F)(F)F)c(C2=NCCS2)c1CC(C)C,inactive,–
OCCBr,inactive,–
C[N+](=O)[O-],inactive,–
[O]=[Cd],inactive,–
CC1=NNC(=O)N(/N=C/c2cccnc2)C1,inactive,–
Cc1ncsc1CCCl,inactive,–
CC(C)CC#N,inactive,–
N#Cc1ccncc1,inactive,–
CC(C1CC1)C(O)(Cn1cncn1)c1ccc(Cl)cc1 (stereo unspecified),inactive,–
OC(Cn1cncn1)(c1ccc(F)cc1)c1ccccc1F (stereo unspecified),inactive,–
C#C[C@]1(O)C=C[C@H]2[C@@H]3CCC4=CC(=O)CC[C@@H]4[C@H]3CC[C@@]21CC,inactive,–
CC(C(=O)c1ccccc1)N(C)C (stereo unspecified),inactive,–
O=[N+]([O-])c1ccc(CBr)cc1,inactive,–
COC(C)(C)C,inactive,–

SMILES,Potency,"activity change, negative = inhibition"
NC(=O)c1cc([N+](=O)[O-])cc([N+](=O)[O-])c1,inactive,–
OC(c1ccccc1)(c1ccccc1)C1CCNCC1,inactive,–
CCNc1nc(NC(C)C)nc(OC)n1,inactive,–
O=C(Oc1ccc(Br)cc1)N1CCN2CCC1CC2,inactive,–
C=C(C)[C@@H]1CC=C(C=O)CC1,inactive,–
Clc1ccccc1N1CCNCC1,inactive,–
CCCCP(CCCC)CCCC,inactive,–
CCSC(=O)N(CC)C1CCCCC1,inactive,–
CC1CCC(=O)O1 (stereo unspecified),inactive,–
CC(C)CC(N(C)C)C1(c2ccc(Cl)cc2)CCC1 (stereo unspecified),inactive,–
O=C1c2ccccc2C(=O)c2ccccc21,–,3.8% [at 23.6 µM]
O=C1OC(c2ccc(O)c(S(=O)(=O)O)c2)(c2ccc(O)c(S(=O)(=O)O)c2)c2c(Br)c(Br)c(Br)c(Br)c21,inactive,–
O=[N+]([O-])c1ccc2c3c(cccc13)CC2,inactive,–
C[C@]1(O)CC[C@H]2[C@@H]3CCC4=CC(=O)CC[C@]4(C)[C@@]3(F)[C@@H](O)C[C@@]21C,inactive,–
O=C(O)C(Br)CBr (stereo unspecified),inactive,–
Cc1ncc(CNC(=O)N(CCCl)N=O)c(N)n1,inactive,–
CNC(=O)O/N=C(\C)SC,inactive,–
O=C1CN=C(c2ccccc2)c2cc([N+](=O)[O-])ccc2N1,inactive,–

# Tested on: not listed separately
# Test: qHTS assay to identify small molecule agonists of the constitutive androstane receptor (CAR) signaling pathway - cell viability counter screen (AID 1224836); note: nearly all actives have a fitted effect of over 45% in size
# Settings: HepG2-CYP2B6-hCAR viability, CellTiter-Fluor, 23 h, PK11195 added to every well; series mostly up to 92.4 µM
# Procedure, shortened: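 Using CellTiter-Fluor, viability of HepG2 cells harbouring hCAR and CYP2B6-2.2kb was measured following 23 h incubation with a 15-concentration compound series plus PK11195 (0.75 uM final).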
SMILES,Potency,"viability change, negative = cytotoxic"
CC(C)COP(=O)(OCC(C)C)OCC(C)C,inactive,–
CCOC(=O)CP(=O)(OCC)OCC,inactive,–
CCOC(=O)NC(=S)Nc1ccccc1NC(=S)NC(=O)OCC,inactive,–
c1cc2c(c(N3CCNCC3)c1)OCCO2,inactive,–
C[N+](C)=CCl,inactive,–
COC(=O)c1c(C(F)F)nc(C(F)(F)F)c(C2=NCCS2)c1CC(C)C,inactive,–
OCCBr,inactive,–
C[N+](=O)[O-],inactive,–
[O]=[Cd],inactive,–
CC1=NNC(=O)N(/N=C/c2cccnc2)C1,inactive,–
Cc1ncsc1CCCl,inactive,–
CC(C)CC#N,inactive,–
N#Cc1ccncc1,inactive,–
CC(C1CC1)C(O)(Cn1cncn1)c1ccc(Cl)cc1 (stereo unspecified),inactive,–
OC(Cn1cncn1)(c1ccc(F)cc1)c1ccccc1F (stereo unspecified),inactive,–
C#C[C@]1(O)C=C[C@H]2[C@@H]3CCC4=CC(=O)CC[C@@H]4[C@H]3CC[C@@]21CC,inactive,–
CC(C(=O)c1ccccc1)N(C)C (stereo unspecified),inactive,–
O=[N+]([O-])c1ccc(CBr)cc1,inactive,–
COC(C)(C)C,inactive,–

SMILES,Potency,"viability change, negative = cytotoxic"
NC(=O)c1cc([N+](=O)[O-])cc([N+](=O)[O-])c1,inactive,–
OC(c1ccccc1)(c1ccccc1)C1CCNCC1,inactive,–
CCNc1nc(NC(C)C)nc(OC)n1,inactive,–
O=C(Oc1ccc(Br)cc1)N1CCN2CCC1CC2,inactive,–
C=C(C)[C@@H]1CC=C(C=O)CC1,inactive,–
Clc1ccccc1N1CCNCC1,inactive,–
CCCCP(CCCC)CCCC,inactive,–
CCSC(=O)N(CC)C1CCCCC1,inactive,–
CC1CCC(=O)O1 (stereo unspecified),inactive,–
CC(C)CC(N(C)C)C1(c2ccc(Cl)cc2)CCC1 (stereo unspecified),inactive,–
O=C1c2ccccc2C(=O)c2ccccc21,–,5.88% [at 19 µM]
O=C1OC(c2ccc(O)c(S(=O)(=O)O)c2)(c2ccc(O)c(S(=O)(=O)O)c2)c2c(Br)c(Br)c(Br)c(Br)c21,inactive,–
O=[N+]([O-])c1ccc2c3c(cccc13)CC2,inactive,–
C[C@]1(O)CC[C@H]2[C@@H]3CCC4=CC(=O)CC[C@]4(C)[C@@]3(F)[C@@H](O)C[C@@]21C,inactive,–
O=C(O)C(Br)CBr (stereo unspecified),inactive,–
Cc1ncc(CNC(=O)N(CCCl)N=O)c(N)n1,inactive,–
CNC(=O)O/N=C(\C)SC,inactive,–
O=C1CN=C(c2ccccc2)c2cc([N+](=O)[O-])ccc2N1,inactive,–
